The list is not random: actives were taken first. Their share in the collection is about 3.3%.
HTT cytoprotect = Huntington cell model cytoprotection by ATP luminescence | AID 1471 | hit rate 0.14% among 230,000 | PC12 HTT-Q103 induced, cytoprotection, ATP luminescence, 40 h | Potency, µM (doses to about 56.4 µM), inactives show cytoprotection (ATP increase), most hits filed as activators; also: potency is read from the fitted curve at half-maximal effect; % of control where 0% means no effect; nearly all actives have a fitted effect of over 45% in size
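Compounds added alongside 100 nM tebufenozide, which induces toxic Q103 huntingtin exon 1-GFP in stable PC12 cells; surviving cells quantified by luminescent ATP measurement. Medium: phenol red-free DMEM, 5% equine and 5% calf serum.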
PNC inhibitor = blocks assembly of the perinucleolar compartment | PC3M PTB-GFP, PNC prevalence imaging, 16 h; active compounds read low | activity change (PNC), negative = inhibition, % at 10 µM | hit rate 3.1% among 140,000 | AID 2417;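 active = readout at or below -70, meaning at least 70% loss of cells showing the perinucleolar compartment, a nuclear body marking cancer cells; inconclusive = readout between -30 and a set limit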;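 also: plate controls were DMSO wells for no effect and camptothecin positive control wells for full effect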
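PC3M cells stably expressing PTB-GFP, 750–1000 cells/well, treated 16 h at 37 °C with compound (23 nl of library stock), in duplicate. After paraformaldehyde fixation and Hoechst stain, imaged at 20x; PNC prevalence scored by image analysis.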
IMPase inh = IMPase inhibition in cells; P97697; CHO-M1 cells, IP1 accumulation, HTRF TR-FRET ratio; inhibition (IP1 accumulation), % at 46.1 µM; 120,000 tested, under 10 active; AID 901; active = well fitted curve in the direction sought with a large enough effect in the signal ratio, not every such curve was filed as active; inconclusive = small, poorly fitted or top-dose-only effect, or a change in a side signal; inactive = no such curve, though single readings can be large or run the other way; the % refers to the signal ratio;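 also: cells stimulated with carbachol in lithium chloride buffer; plate controls were DMSO basal wells for no effect and reference inhibitor wells for full effect; higher means more IMPase inhibition seen as more IP1 and lower FRET ratio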
Target sequence (P97697 whole entry, looked up): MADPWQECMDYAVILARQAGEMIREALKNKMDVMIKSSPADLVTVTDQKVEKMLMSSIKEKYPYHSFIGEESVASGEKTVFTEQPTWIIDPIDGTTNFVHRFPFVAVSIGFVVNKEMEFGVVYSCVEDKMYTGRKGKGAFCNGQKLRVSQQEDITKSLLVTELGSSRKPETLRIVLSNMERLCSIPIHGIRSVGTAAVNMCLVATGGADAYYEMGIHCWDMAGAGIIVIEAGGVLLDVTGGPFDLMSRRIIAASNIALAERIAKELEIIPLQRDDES
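CHO-M1, 2000 cells/well, cultured 16–30 h; cpd up to 46 uM; carbachol (50 uM solution, stimulation buffer w/ 50 mM LiCl, pH 7.4), 30 min 37C; IP-One TR-FRET, 10 min RT; Ex 320/Em 665, 620; Hill-fit AC50.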
NPSR antag = antagonists of human neuropeptide S receptor cAMP signaling; Q6W5P4; CHO-NPSR cells, cAMP TR-FRET, antagonist mode; hit rate 1% among 220,000; Potency, µM (series often up to 38.3 µM), for inactives: at the highest dose activity change, negative = inhibition, hits mostly inhibitors; AID 1461; also: potency is read from the fitted curve at half-maximal effect; % is scaled to controls: 0 for no effect and ±100 for the full control effect; nearly all actives have a fitted effect of over 50% in size
Target sequence (Q6W5P4 whole entry, looked up): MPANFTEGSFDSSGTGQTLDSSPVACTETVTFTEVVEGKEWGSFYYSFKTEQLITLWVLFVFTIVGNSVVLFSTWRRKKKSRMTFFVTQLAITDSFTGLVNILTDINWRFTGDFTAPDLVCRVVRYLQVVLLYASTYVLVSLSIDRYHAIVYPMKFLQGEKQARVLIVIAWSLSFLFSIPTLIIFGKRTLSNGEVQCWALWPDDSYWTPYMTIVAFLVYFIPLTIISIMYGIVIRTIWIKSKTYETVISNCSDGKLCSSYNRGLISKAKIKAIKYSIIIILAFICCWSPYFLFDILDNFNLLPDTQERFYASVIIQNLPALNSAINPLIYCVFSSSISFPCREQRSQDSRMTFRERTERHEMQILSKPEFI
12-hLO inh = 12-hLO (ALOX12) enzyme inhibition; purified 12-hLO, xylenol orange hydroperoxide absorbance; Potency, µM (highest dose often 57.1 µM), inactives show top-dose activity change, negative = inhibition, hits mostly inhibitors; P18054; hit rate 0.12% among 150,000; also: potency is read from the fitted curve at half-maximal effect; % is scaled to controls: 0 for no effect and ±100 for the full control effect; nearly all actives have a fitted effect of over 55% in size
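Lipoxygenase turnover measured by absorbance at 573 and 405 nm after Fe-XO development. Human 12hLO 150 nM, arachidonate 40 uM, pH 7.0 Hepes buffer with detergent; 15 min compound preincubation, 30 min reaction.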
HttQ103 aggreg = mutant huntingtin aggregation inhibition; hit rate 1.1% among 220,000; AID 1688; Potency, µM (top dose mostly 46.1 µM), without a hit: at the top dose activity change, negative = inhibition, actives largely listed as inhibitors; PC12 HttQ103-GFP aggregates, Acumen cytometry, 40 h; also: potency is read from the fitted curve at half-maximal effect; % is scaled to controls: 0 for no effect and ±100 for the full control effect; nearly all actives have a fitted effect of over 60% in size
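Quantitative HTS on tebufenozide-induced (100 nM) PC12 cells stably expressing polyQ103 Huntingtin exon 1–GFP. Reduction of bright GFP aggregates, detected by laser scanning cytometry after lysis, identified actives across the titration.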
* = called active by the depositor; ? = inconclusive; · = no result shown; [ ] = another dose, or the depositor's remark. Unless noted, calls follow the shape of the dose curve; as a rule, active = well fitted curve in the direction sought with a large enough effect; inconclusive = small, poorly fitted or top-dose-only effect, or another doubt; inactive = no such curve, though single readings can be large; an effect the other way counts as inactive or inconclusive.

SMILES	HTT cytoprotect	PNC inhibitor	IMPase inh	NPSR antag	12-hLO inh	HttQ103 aggreg
O=C1NCCN1C(=O)N(c1ccccc1)c1ccccc1	15%	-124*	-4	-8%[46.1 µM]	0%	-2%
CC(=O)c1cccc(N=c2scc(-c3ccc(S(=O)(=O)N4CCOCC4)cc3)n2CCO)c1	·	60	·	-7%	-11%	?
COc1cccc(-c2cc(=O)c3cc(NC(=O)c4cccnc4)ccc3[nH]2)c1	?	·	·	·	-1%[0.00818 µM]	·
CCOC(=O)N1CCN(C(=O)c2ccc(N3C(=O)CCC3=O)cc2)CC1	-2%[10 µM]	-89*	-7	-3%[46.1 µM]	2%	-2%
Cn1c(CSc2ncccn2)nnc1SCC(=O)N1CCCCC1	-8%[10 µM]	18	-12	3%[46.1 µM]	0%	-1%
COCCn1c(=O)c(-c2cccs2)nc2cnc(OCc3ccccc3)nc21	?	·	·	·	-3%	·
COc1ccc(CCNC(=O)CN(C)S(=O)(=O)c2ccc(Br)s2)cc1OC	·	-83*	·	-2%	-5%	-10%
CCCCCCCCCCCCCC[N+](C)(C)Cc1ccccc1	-99%	·	·	·	·	25µM*
Cc1cc(Cl)c(S(=O)(=O)NCc2ccccc2)cc1OCC(N)=O	9%	-113*	-8	-8%[46.1 µM]	6%	-3%[9.22 µM]
C#CCCCC(=S)Nc1ccccc1	-14%	·	·	·	1%	·
COc1cccc(C(=O)Nc2c(C(N)=O)oc3ccccc23)c1	-13%	-11	-8	?	-8%	-7%
O=C(CNC(=O)c1ccncc1)N/N=C/c1cc(Br)ccc1O	-41%[10 µM]	15	·	14%	-6%	?
Cc1ccccc1-c1ccc2ncnc(N3CCN(C)CC3)c2c1	-86%	·	·	·	·	·
COc1ccc(CCNC(=O)CN(c2cccc([N+](=O)[O-])c2)S(C)(=O)=O)cc1	8%	·	·	9%	·	1%[9.22 µM]
COc1cc(Nc2ccccc2Cl)c([N+](=O)[O-])nc1[N+](=O)[O-]	-50%	-92*	-7	-21%[46.1 µM]	1%	26%[9.22 µM]
CCO[Si](CCCN)(OCC)OCC	-8%	·	·	·	3%	·
C/C(=N\NC(=O)c1cc(C)oc1C)c1ccc(N2CCOCC2)cc1	-5%[10 µM]	·	·	9%	·	18%
CN(C)S(=O)(=O)N(CC(=O)Nc1ccc(F)c(F)c1)c1ccccc1	15%	-19	-3	-13%[46.1 µM]	0%	?
CC1=C(C(=O)Nc2ccccc2C)C2(CCCCC2)C(C(N)=O)C(=S)N1 (stereo not drawn)	-3%[10 µM]	-85*	·	-3%	-1%	-5%
FC(F)(F)c1cccc(NC(=S)NNC(=S)Nc2cccc(C(F)(F)F)c2)c1	-2%[10 µM]	·	·	?	·	-5%[9.22 µM]
COc1ccc(NC(=O)c2ccco2)cc1NC(=O)c1cccnc1	-14%[0.074 µM]	?	5	1%[46.1 µM]	-3%	3.2µM*
Cc1ccc(NC(=O)Nc2ccnc(-c3cccnc3)n2)cc1	3.5µM*	·	·	-8%	·	?
CCOC(=O)c1c(NC(=O)C(C)Oc2ccccc2F)sc(C(C)=O)c1C (stereo not drawn)	·	·	4	·	·	·
Nc1c(-c2ccc(Cl)cc2)cnc2ncnn12	-7%	-109*	1	0%[46.1 µM]	0%	-4%
c1ccc(CCc2nn3c(-c4ccncc4)nnc3s2)cc1	10%[10 µM]	?	2	-5%[46.1 µM]	15%	1.1µM*
SMILES	HTT cytoprotect	PNC inhibitor	IMPase inh	NPSR antag	12-hLO inh	HttQ103 aggreg
CC(C)(C)NC(=S)NNC(=O)c1ccncc1	·	-114*	·	5%	4%	-5%
COc1ccc(Cc2ccc(OC)c(N)c2)cc1N	4%	?	11	-15%[46.1 µM]	5%	14%[9.22 µM]
COc1cc(Cc2ccc(N)c(OC)c2)ccc1N	·	-113*	·	6%	-1%	5%
CCN(CC)C(=O)CSC(Nc1ccc(F)cc1)=C(C#N)C#N	8%[10 µM]	·	·	-8%	·	-10%[9.22 µM]
COc1ccc(C2C(C(C)=O)=C(O)C(=O)N2C)c(OC)c1 (stereo not drawn)	-22%	-127*	-3	-5%[46.1 µM]	4%	-11%[9.22 µM]
c1ccc(CCNc2ncnc3ccccc23)cc1	-122%	·	·	-10%	·	1.8µM*
C/C(N)=C(/C#N)C(=O)CSc1nn(-c2ccc(Cl)cc2)c(=S)s1	-96%	·	·	-56%	·	?
N#C/C(=C\c1cc(Cl)cc(Cl)c1)c1cccnc1	-30%	·	·	·	·	·
Cn1c(N)c(C(=O)COC(=O)c2cc(-c3ccco3)nc3ccccc23)c(=O)n(Cc2ccccc2)c1=O	10µM*	?	·	-30%	-10%	32%
Cn1c(=O)c2ncn(CC(=O)NCCC3=CCCCC3)c2n(C)c1=O	0%	-100*	-6	19%[46.1 µM]	7%	3%
CCOC(=O)Nc1ccc2nc(Sc3ccc(Cl)cc3)sc2c1	-31%[10 µM]	·	·	-39%	·	-18%[9.22 µM]
COCCN1C(=O)c2ccc(C(=O)NCc3cccnc3)cc2C1=O	-1%	-18	8	3%[46.1 µM]	-1%	8%
OC[C@H]1O[C@@H](n2cnc3cncnc32)[C@H](O)[C@@H]1O	·	·	·	-3%[46.1 µM]	-1%	·
Cc1ccnc(SCc2cc(=O)c(OC(=O)c3ccc(S(=O)(=O)N(C)C)cc3)co2)n1	-8%[10 µM]	-109*	-9	9%	-4%	7%
O=C(O)c1ccc(-c2nc(-c3ccccc3Cl)cs2)cc1	-63%	·	·	-28%	·	23%
CCC(=O)c1ccc(OCC(O)Cn2c(C)nc3ccccc32)cc1 (stereo not drawn)	-14%[10 µM]	-121*	7	-4%[46.1 µM]	0%	11µM*
O=C(Nc1ccc2c(c1)OCO2)C1CCCN1C(=O)Nc1ccccc1F (stereo not drawn)	-12%	-84*	-3	12%[46.1 µM]	-3%	-13%
COc1ccc(C2C3=C(CCCC3=O)Nc3nc(C(F)(F)F)nn32)c(OC)c1OC (stereo not drawn)	11%[10 µM]	-88*	6	-22%[46.1 µM]	-6%	12%
CCc1cc2c(=O)c(-c3ccc4c(c3)OCCO4)coc2c(CN2CCCCC2C)c1O (stereo not drawn)	-71%[10 µM]	·	·	10µM*	·	?
N=c1ccn(Cc2cccc(Cl)c2)cc1	-84%[0.074 µM]	?	12	-15%[46.1 µM]	7%	?
Cc1cccc(C)c1Nc1c(-c2ccc(Cl)s2)nc2ncccn12	·	·	-15	·	·	·
O=C(c1cnn(C(=O)COc2ccc(Cl)cc2)c1)c1ccccc1O	35%[10 µM]	?	·	6%	-16%	-28%
COc1ccc(NC(=O)N2CC[C@@]3(CCCN(C(C)=O)C3)C2)cc1	-13%	·	·	·	0%	·
Cc1csc(NC(=O)CSc2nnc3ncccn23)n1	4%	?	12	-8%[46.1 µM]	0%	7%
O=C1CC(c2ccco2)CC(O)=C1C=NCCN1CCN(C(=O)Nc2ccc(Cl)cc2)CC1 (stereo not drawn)	-28%[10 µM]	-99*	·	18%	1%	0%
COc1ccc(-c2cccc(C3CC=CC4C3C(=O)N(Cc3ccccc3)C4c3ccc(C(F)(F)F)cc3)c2)cc1 (stereo not drawn)	-45%[10 µM]	·	·	-50%	·	1µM*
Cn1c(=O)c2c(nc(N3CCOCC3)n2Cc2cccc(Br)c2)n(C)c1=O	·	·	9	·	·	·
